Shown are actives, neighbours in structure and some others; about 1.9% of the full set was active somewhere.
PLCg1 inh – inhibitors of human phospholipase C gamma1 | P19174 | purified PLC-gamma1, fluorogenic substrate, fluorescence | inhibition, % at 12.2 µM | 370,000 tested, 0.84% active | AID 720700
MsrA act – activates bovine MsrA enzyme; AID 602163; 360,000 tested, 0.3% active; activation, % at 10.6 µM; purified bovine MsrA, absorbance read-out; in the data active = activation above about 7.5%;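 note: 0% = vehicle and 100% = reference activator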
PLC-beta3 inh – inhibitors of human phospholipase C beta3. Purified PLC-beta3, fluorogenic substrate, fluorescence. inhibition, % at 12.2 µM. 370,000 tested, 0.18% active. AID 720704; in the data active = inhibition above about 11%;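 note: 0% = median of compound wells on plate and 100% = full blocker control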
MsrA inh – inhibitors of bovine MsrA | purified bovine MsrA, absorbance read-out | inhibition, % at 15.5 µM | 360,000 tested, 0.75% active | AID 651718; in the data active = inhibition above about 4.5%;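 note: 0% = vehicle wells with enzyme and 100% = reference inhibitor wells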
PLCgamma1 ctr – inhibits human PLC-gamma1 in PLC-beta3 counter-screen. 3,300 tested, 3.1% active. AID 743258. purified PLC-gamma1, fluorogenic substrate, fluorescence. shares compounds with PLCg1 inh. inhibition, % at 12.3 µM
PLCbeta3 conf – human PLC-beta3 inhibition, confirmation | shares compounds with PLCg1 inh | purified PLC-beta3, fluorogenic substrate fluorescence | inhibition, % at 12.3 µM | 3,300 tested, 1% active; in the data active = inhibition above about 11%
The depositor's hits bear a star; i = inactive; x = no result shown. Cut-off read from the data, not from the text of the source, unless noted: active = inhibition above about 9.5%; inactive = the rest.

SMILES	PLCg1 inh	MsrA act	PLC-beta3 inh	MsrA inh	PLCgamma1 ctr	PLCbeta3 conf
Fc1ccc(CSc2ncnc3c2oc2ccccc23)cc1	10*	-8	4	0	-6	-5
Cc1[nH][nH]c(=O)c1C=NCc1cccs1	3	0	1	4	x	x
COc1cccc(NC(=S)N2CCCC2c2ccc(OC)c(OC)c2)c1 (stereo unspecified)	11*	-4	-2	0	2	0
CCOC(=O)N1CCN(C(=O)c2ccc3nc4ccc(Cl)cc4c(=O)n3c2)CC1	i	-2	i	1	x	x
COc1ccc(CN(CCN2CCOCC2)C(=O)c2cccc(F)c2F)cc1OC	-1	x	4	x	x	x
C[C@@H]1CN([C@H](C)CO)C(=O)c2cc(NS(=O)(=O)c3ccccc3)ccc2O[C@@H](C)CCCCO[C@@H]1CN(C)Cc1ccccc1	2	x	4	0	x	x
O=C1C(NS(=O)(=O)c2cccs2)=C(N2CCOCC2)C(=O)c2ccccc21	9.8*	-4	-2	-1	-10	-6
CCn1c(C)c2c([n+]1CC)CC(C)(C)CC2=O	1	-1	76*	0	-4	-1
COc1cc(-c2nnc(SCC3(c4ccccc4)OCCO3)o2)cc(OC)c1OC	12*	0	-1	0	-4	0
CCCCCCCCN1C(=O)[C@@H](CC(=O)NCCc2ccccc2OC)C[C@@]2(C(=O)OC)C1=C[C@H](C(C)(C)C)O[C@@H]2C	4	x	4	0	x	x
C=C(C)CSc1nnc(-c2cc(-c3ccc(OC)cc3)n[nH]2)n1N	2	x	3	x	x	x
O=C(N[C@H](Cc1ccccc1)C(=O)N1CCN(c2ccc(Cl)cn2)CC1)[C@H]1O[C@@H](n2ccc(=O)[nH]c2=O)[C@H](O)[C@@H]1O	-3	x	-4	-1	x	x
O=[N+]([O-])c1cc([N+](=O)[O-])c(Oc2ccc(F)cc2)cc1NN1CCCCC1	-1	-1	0	0	x	x
COCc1cc(N2CCNC[C@H]2C)ccc1N1CCN(Cc2ccccc2)[C@@H](C)C1	-1	x	-1	0	x	x
COc1ccccc1CNC(=O)C[C@H]1CC[C@H]2[C@@H](COc3ccc(NC(=O)Nc4ccccc4)cc3C(=O)N2C)O1	8	x	6	x	x	x
O=C(Nn1cnnc1)C1Cc2ccccc2CN1S(=O)(=O)c1ccc(F)cc1 (stereo unspecified)	10*	-11	3	1	-2	-4
Cc1ccc(C(=O)NCCN2CCOCC2)cc1S(=O)(=O)N1CCCCC1	-1	-3	-6	-1	x	x
CN(Cc1ccc(F)cc1)C(=O)c1ccc(NS(=O)(=O)c2ccc3[nH]c(=O)[nH]c3c2)cc1	0	-1	0	1	x	x
CN(C)S(=O)(=O)c1cccc(C(=O)NCC(C)(C)CNC(=O)c2cccc(S(=O)(=O)N(C)C)c2)c1	9.9*	3	-2	1	8	2
COc1ccc(CN(C)C(=O)c2ccc(NS(=O)(=O)c3ccc4[nH]c(=O)[nH]c4c3)cc2)c(OC)c1	15*	-3	-2	1	1	-5
COc1cc2cc(C(=O)N/N=C/c3ccccc3Cl)[nH]c2cc1OC	-88	-15	-128	1	x	x
Cc1onc(-c2ccccc2Cl)c1C(=O)N1CCOC12CCCCC2	4	-15	11*	1	1	4
CN1C(C(=O)Nc2cccc(O)c2)=CC(c2cccs2)=NS1(=O)=O	10*	-2	6	3	7	3
CCOc1ccccc1NC(=S)N(CCCN1CCOCC1)Cc1cn(C)c2ccccc12	14*	-12	-4	0	-2	2
CCCCNc1c(-c2cccc(-c3cc(C(C)=O)cs3)c2)nc2ccc(C)cn12	9.7*	-3	2	3	-5	-11

Bioassay records deposited in PubChem by The Scripps Research Institute Molecular Screening Center.
